Assay outcomes (PubChem)
In the library only some 1.5% were active in any assay of this set; here they are far more common.
LANA-H2B inh: blocks KSHV LANA binding to histone H2A/H2B; 0.6% of 320,000 active; Q9QR71; inhibition, % (concentration not given with the values); cell-free LANA-H2A/H2B peptide, fluorescence polarization; AID 2629; in the data active = inhibition mostly above about 10%, no sharp cut-off; inactive = mostly below about 6.7%
GLD-1 TGE inh: GLD-1-TGE RNA interaction inhibition (C. elegans); Q17339; purified GLD-1 + fluorescein TGE RNA, fluorescence polarization; inhibition, % at 5.96 µM; 0.44% of 320,000 active; AID 2280;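 active = percent inhibition above a per-plate cutoff, the plate mean of test compounds plus 3 SD, cut at about 30% in these data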;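 also: 0% = DMSO wells with GLD-1 and probe and 100% = wells lacking GLD-1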
C-LANA FP: KSHV C-LANA DNA binding inhibition; inhibition, % at 9 µM; AID 504423; MBP-C-LANA/FAM-LBS DNA binding, fluorescence polarization; 0.078% of 340,000 active;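 active = highest replicate inhibition at or above 60% at 9 µM, even if other replicates fall short; inactive = all replicates below 60% inhibition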;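 also: 0% = neutral control wells and 100% = 4 µM acridine orange control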
E coli Lon inh: inhibits E. coli Lon protease; purified E. coli Lon protease, fluorescence polarization; inhibition, % at 7.94 µM; 0.42% of 360,000 active; in the data active = inhibition above about 13%, passing the limit was not always enough;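 also: 0% = enzyme with probe and DMSO and 100% = no enzyme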
Keap1-Nrf2 PPI: disrupts human Keap1 binding to Nrf2 peptide. Q14145. Keap1 Kelch-Nrf2 peptide fluorescence polarization, 1536-well. inhibition, % at 9.4 µM. 0.15% of 340,000 active. AID 504523; in the data active = inhibition above about 12%;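 also: human Keap1 Kelch domain with fluorescein labeled Nrf2 9mer peptide probe; 0% = neutral control wells and 100% = peptide positive control; higher means more block of Keap1 binding to Nrf2 peptide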
EBV gp42 inh: EBV gp42 inhibition; Fluorescence polarization binding assay, mP read-out; inhibition, % (tested at 21.74 µM); 0.42% of 220,000 active; AID 1085; in the data active = inhibition above about 50%
Target sequence (Q1HVG2 whole entry, looked up): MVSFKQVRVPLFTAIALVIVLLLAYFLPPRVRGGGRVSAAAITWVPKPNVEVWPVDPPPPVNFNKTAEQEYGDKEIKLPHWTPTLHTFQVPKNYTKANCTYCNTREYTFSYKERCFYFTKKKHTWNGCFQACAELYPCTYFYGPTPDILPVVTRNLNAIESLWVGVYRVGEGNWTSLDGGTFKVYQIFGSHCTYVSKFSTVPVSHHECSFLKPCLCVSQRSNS
GLD-1 TGE cf: GLD-1 TGE RNA interaction inhibition, confirmation | 10% of 550 active | GLD-1/FL-TGE RNA fluorescence polarization, biochemical | shares compounds with GLD-1 TGE inh | inhibition, % at 5.96 µM | AID 2459;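 active = average inhibition across triplicates above the hit cutoff set in the primary screen, cut at about 32% in these data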;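 also: 0% = GLD-1 with RNA probe and DMSO and 100% = wells lacking GLD-1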
Keap1 TSA: binds and thermally shifts human Keap1 Kelch domain; shares compounds with Keap1-Nrf2 PPI; Keap1 Kelch thermal shift, delta Tm; hits give high values; max delta Tm, degrees C; 8% of 400 active; in the data active = max delta Tm above about 0.48 degrees C
eLon confirm: E. coli Lon inhibition confirmation; shares compounds with E coli Lon inh; purified E. coli Lon, fluorescence polarization; inhibition, % at 7.94 µM; 31% of 1,400 active; AID 602230; in the data active = inhibition above about 16%;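 also: 0% = enzyme with probe and DMSO and 100% = no enzyme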
* = called active by the depositor; i = inactive; . = no result shown.

SMILES	LANA-H2B inh	GLD-1 TGE inh	C-LANA FP	E coli Lon inh	Keap1-Nrf2 PPI	EBV gp42 inh	GLD-1 TGE cf	others
O=C(c1ccccc1C(=O)N1CCN(c2ccccc2)CC1)N1CCN(c2ccccc2)CC1	1	38*	24	34*	10	27	11	eLon confirm=17*
Nc1ncc(-c2ccccc2)c(-c2ccc(O)cc2O)n1	-1	43*	-2	22*	0	.	11	eLon confirm=7
CCOc1ccccc1-c1ccc(C(=O)NCc2ccc(Cl)cc2)o1	.	.	.	3	.	.	.
CCCc1nc2ccc(C)cn2c1Cc1ccsc1	.	.	.	-12	.	.	.
CCC1c2ccc(C)n2CCN1C(=O)Nc1ccccc1C(=O)OC (stereo unspecified)	7	35*	11	23*	2	-7	-1	eLon confirm=6
COc1ccc(C(=O)OCC(=O)c2ccco2)cc1[N+](=O)[O-]	.	.	.	0	.	.	.
O=C(CCCc1nc2ccccc2s1)NCc1cccnc1	2	1	-2	6	-4	6	.
Cc1ccc(N2CCN(c3ccc(NCc4nc5ccccc5n4C)cc3)CC2)cc1	1	63*	2	45*	-2	7	63*	eLon confirm=5
O=C1C2=C(SCCS2)C(=O)N1CCCO	2	75*	0	41*	9	117*	49*	eLon confirm=55*
CC(=O)Nc1ccc2c(COC(=O)CC3Sc4ccccc4NC3=O)cc(=O)oc2c1 (stereo unspecified)	-7	-7	2	-1	-4	-12	.
COc1cccc(CNC(=O)[C@@H]2CCCN2C(=O)[C@H]2CCCCN2C(=O)c2c(F)cccc2F)c1	.	.	.	-6	.	.	.
N#Cc1ccccc1OCC(=O)NNC(=O)CNC(=O)c1cccc(Br)c1	1	0	1	0	-5	.	1
COc1ccc(CCNC(=O)CN2C(=O)CSc3ccc(S(=O)(=O)N4CCOCC4)cc32)cc1OC	2	6	2	1	-1	.	.
O=C(NCc1ccccc1)c1cc(C2COCCN2C(=O)OCCF)on1 (stereo unspecified)	.	.	.	-7	.	.	.
C=CCN1CN(S(=O)(=O)c2cccc(Cl)c2)c2nc3ccccc3nc21	10	45*	-2	-11	-4	.	0
Cc1cc2n(n1)C(c1ccccc1)CC(c1ccc(Br)cc1)=N2 (stereo unspecified)	i	53*	4	60*	3	39	16
COc1cccc(CNC(=O)CCC2CCCN(C(=O)C3=CC(=O)CC(C)(C)O3)C2)c1 (stereo unspecified)	-3	0	3	-3	-2	5	.
Cc1ccc(N=C2NC(=O)CS2)cc1	1	-1	1	-4	-1	-25	.
CCc1ccc(C2C(C#N)=C(N)C(C#N)(C#N)C3=CCC(C(C)(C)C)CC32)cc1 (stereo unspecified)	0	41*	10	26*	4	6	5
O=C1NC(=S)CN1c1ccccc1	-2	69*	0	33*	-2	3	-3	eLon confirm=16
CCOC(=O)C1CCCN(Cc2c(C(=O)N3CCOCC3)nc3ccccn23)C1 (stereo unspecified)	-1	0	7	4	5	-11	.
CCCn1c(C)cc(C(=O)CN2C(=O)c3cccc(N)c3C2=O)c1C	-1	35*	2	16	-5	0	-1
O=C(c1[nH]c(C(F)(F)F)nc1-c1ccccc1)N1CCC2(CC1)C(=O)NCN2c1ccccc1	.	.	.	-3	.	.	.
COc1ccc(CNC(=O)Nc2nnc([C@@H]3C[C@H](O)[C@@H](CO)O3)s2)cc1	.	.	.	4	.	.	.
CCOC(=O)CCC(=O)NCc1ccc2c(c1)cc(C)n2C	1	31*	1	39*	-1	14	11	eLon confirm=-4
SMILES	LANA-H2B inh	GLD-1 TGE inh	C-LANA FP	E coli Lon inh	Keap1-Nrf2 PPI	EBV gp42 inh	GLD-1 TGE cf	others
Cc1ccccc1OC(=O)C1C(c2ccccc2)C(C(=O)O)C1c1ccccc1 (stereo unspecified)	-2	39*	0	-2	-5	-7	3
CCOC(=O)c1[nH]cnc1N=Nc1c(O)ccc2ccccc12	-4	60*	2	44*	6	56*	32*	eLon confirm=76*
Cn1c(=O)[nH]c(=O)c2c1nc(NCc1ccccc1)n2Cc1ccc(F)cc1	-1	.	-2	6	3	.	.
CCOC(=O)C1=C(COC(=O)c2ccc3ccccc3c2O)NC(=O)NC1C (stereo unspecified)	4	46*	13	49*	3	.	1	eLon confirm=9
CCOc1cc(/C=N/NC(N)=O)ccc1OCC(=O)Nc1ccc(C)c(C)c1	-1	-5	-2	-3	-3	10	.
CN(C)Cc1cc(O)c(CN(C)C)cc1O	-1	63*	10	32*	5	-14	8	eLon confirm=-65
CCc1cccc(NC(=O)CCCn2nc(CC)n3c(cc4occc43)c2=O)c1	-5	31*	-2	29*	-7	.	-3	eLon confirm=-5
COC(=O)C(N)Cc1ccc(O)c(O)c1 (stereo unspecified)	1	71*	-3	6	-3	0	7
CC1(C(=O)NS(=O)(=O)c2ccc(Cl)cc2)CCN1C(=O)CCC1CCCC1 (stereo unspecified)	.	.	.	5	.	.	.
COCCCN1CN(S(=O)(=O)c2ccc(Cl)cc2)c2nc3ccccc3nc21	3	34*	3	-2	-3	0	0
COC(=O)c1ccc(S(=O)(=O)N2C3CCC2CC(NC(=O)NC2CCCCC2)C3)cc1 (stereo unspecified)	-2	-2	0	-7	2	-15	.
CCCCCCc1cc2cc(C(=O)OCC)c(=O)oc2cc1O	-6	9	-2	-11	-1	2	.
CNc1c(N)n(Cc2ccccc2)c(=O)[nH]c1=O	1	42*	28	33*	8	50*	30	eLon confirm=24*
CC1(C)CC(=O)C/C(=N/NC(=O)COc2ccc3ccccc3c2Br)C1	-4	31*	0	4	3	.	1
COc1ccc(CNC(=O)C2CCN(C(=O)c3cccc(Cl)c3)CC2)cc1	-4	-2	2	6	-1	.	.
Nc1n[nH]c2cc(=O)n(-c3ccc(Cl)cc3)nc12	3	35*	8	10	3	10	17
c1ccc2c3c([nH]c2c1)C1(CCCCC1)NCC3	0	3	1	-5	1	-11	.
